Screening results (PubChem)
Only some compounds are listed: those with a hit (about 4.5% of all), similar ones and a draw of the others.
Jurkat NFkB inh: inhibitors of the PMA/ionomycin-induced NF-kB reporter in Jurkat cells; inhibition, % at 4 µM; PMA/ionomycin-induced NF-kB luciferase reporter, luminescence; hit rate 0.53% among 330,000; AID 435003; in the data active means inhibition above about 50%
Mdm2-MdmX inh: disrupts the human Mdm2-MdmX interaction; O15151+Q00987; SaOS-2 split-luciferase Mdm2/MdmX complementation, luminescence; inhibition, % at 8 µM; hit rate 3% among 330,000; AID 485346;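 active means inhibition of at least 50% at 8 µM in the primary screen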
Gli-Sufu antag: blocks Gli-Sufu signaling in a luciferase reporter; Sufu-KO-LIGHT fibroblasts, Gli luciferase reporter luminescence; inhibition, % at 5 µM; hit rate 0.74% among 340,000;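 active means inhibition above about 55%, limit read from the data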
aSyn UTR inh: MLPCN primary screen, SNCA 5' untranslated region | alpha-synuclein 5'UTR reporter, inhibitor activity | inhibition, % (tested at 7.5 µM) | hit rate 0.82% among 300,000 | AID 1813; in the data active means inhibition above about 60%;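 further: H4 neuroglioblastoma cells stably carrying SNCA 5'UTR luciferase fusion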
697 NFkB inh: inhibitors of the PMA/ionomycin-induced NF-kB reporter in 697 B cells | 697 B-cell NF-kB luciferase reporter, 16 h | inhibition, % at 4 µM | hit rate 0.33% among 330,000; in the data active means inhibition above about 35%
CSC inhib: blocks cancer stem cells. cancer stem cell-like cells viability, luminescence. inhibition, % at 7.5 µM. hit rate 1.1% among 300,000. AID 2717; in the data active means inhibition above about 75%; tested in HMLE shEcad cells
Mdm2 MdmX conf: human Mdm2/MdmX binding inhibition, confirmed; inhibition, % at 8 µM; AID 489028; luminescent assay; hit rate 55% among 10,000; shares compounds with Mdm2-MdmX inh; in the data active means inhibition above about 40%
FLuc counter: full-length luciferase inhibition in Mdm2/MdmX counter-screen; shares compounds with Mdm2-MdmX inh; SaOS-2 full-length luciferase counterscreen, luminescence; inhibition, % at 8 µM; hit rate 77% among 6,200; AID 504607;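 active means mean inhibition at 8 µM reaching about 37%, which flags the compound as non-specific, limit read from the data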;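 further: p53-null SaOS-2 cells with luciferase driven by a doxycycline-inducible promoter; compound on cells about two nights before reading with doxycycline added after day one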
Hits are given with their value; . = inactive; ? = inconclusive; / = not tested or not shown.

SMILES	Jurkat NFkB inh	Mdm2-MdmX inh	Gli-Sufu antag	aSyn UTR inh	697 NFkB inh	CSC inhib	Mdm2 MdmX conf	others
Cc1ccc(S(=O)(=O)N/N=c2\oc3ccccc3cc2C(=O)Nc2cccc(C)c2)cc1	.	.	/	.	.	.	/
COc1ccc(C2Oc3ccccc3C3=C2C(c2cccs2)n2ncnc2N3)cc1 (centres undefined)	.	72	.	.	.	.	70	FLuc counter=.
CC(C)(C)CN1CCNC(=O)C1CC(=O)NCCc1ccccc1F (centres undefined)	.	.	.	.	.	.	/
COc1cccc(-c2cccc(NC(=O)C3CCN(Cc4cccc(C)n4)CC3)c2)c1	.	.	.	.	.	.	/
Cc1cccc(-c2noc(CN(C)C(=O)c3ccc4c(c3)OCO4)n2)c1	.	.	.	.	.	.	/
C=CCn1c(C)cc(C(=O)CSc2nc3ccccc3c(=O)[nH]2)c1C	.	.	.	/	.	.	/
COc1ccc(-c2nc3cc(C)ccn3c2NC(=O)c2ccccc2OC)cc1	.	.	.	.	.	.	/
CC1CC/C(=N/Nc2ccccc2)C(=O)N1 (centres undefined)	.	.	.	.	.	/	/
CCCOc1ccc(CCCN=C(N)N)cc1Cl	.	51.5	.	.	.	.	.
CN(Cc1ccccc1)S(=O)(=O)c1ccc(Cl)c(C(=O)NCc2ccc3c(c2)OCO3)c1	.	.	.	.	.	.	/
Cc1nc(COc2ccc(C(=O)NCc3ccccc3CN3CCCCC3)cc2)cs1	.	.	.	/	.	.	/
COc1ccc(NC(=O)Nc2ccc3c(c2)N(C)C(=O)CS3)cc1Cl	.	59.4	.	.	.	.	42.5	FLuc counter=52.9
COc1cc(/C=C2\SC(=O)N(CCNC(=O)c3sc4cc(F)ccc4c3Cl)C2=O)cc(OC)c1OC	.	54	.	.	.	.	.
CCOc1ccc(NC(=S)N=Nc2c(O)[nH]c3ccccc23)cc1	.	64	.	.	.	.	.
COc1ccc(NS(=O)(=O)c2ccc(C)c(NC(=O)CNC(=O)c3ccco3)c2)cc1	.	.	.	/	.	/	/
Cc1ccc(-c2nnc(Sc3nc4ccccc4o3)c3ccccc23)cc1	.	53	.	.	.	?	.
Cc1cc(C(=O)O)cc(S(=O)(=O)NNC(=O)c2cccs2)c1C	.	.	.	.	.	.	/
O=C1CCCC2=C1C1c3ccccc3C(=O)N1c1ccc(C(=O)c3ccccc3)cc1N2 (centres undefined)	.	56	.	.	.	.	42	FLuc counter=67
COCCn1c(=NC(=O)CCS(=O)(=O)c2ccccc2)sc2ccccc21	.	.	.	.	.	.	/
Cc1c(Cc2ccccc2)sc(NC(=O)Cc2ccccc2)c1C(N)=O	.	.	.	.	.	.	/
O=C(N/N=C/c1cc(Cl)ccc1O)c1ccccc1Br	.	53.9	.	.	.	.	57.8	FLuc counter=43.5
CC(C)n1cc(CN2CCC(C(=O)Nc3cccc(-c4cccc(Cl)c4)c3)CC2)cn1	.	99	.	.	.	.	47	FLuc counter=66
Cc1oc(-c2ccc(Cl)cc2)cc1C(=O)/C(C#N)=C/Nc1ccccc1	.	62	.	.	.	.	.
COc1ccc(C(=O)C/C(=C\C(=O)c2ccc(C)cc2)c2ccccc2)cc1	.	86	.	.	.	/	84	FLuc counter=.
CC(C)C[C@H](NC(=O)c1[nH]cnc1C(=O)N[C@@H](C)c1ccccc1)C(=O)OCc1ccccc1	.	51	.	.	.	.	.
SMILES	Jurkat NFkB inh	Mdm2-MdmX inh	Gli-Sufu antag	aSyn UTR inh	697 NFkB inh	CSC inhib	Mdm2 MdmX conf	others
CCCCCCN(C(=O)CCCCCN1C(=O)NC(c2ccc(-c3ccccc3)cc2)C(C(=O)OCc2ccccc2)=C1C)C(C)C(=O)NCCCC (centres undefined)	.	.	/	.	.	.	/
COc1ccc2nc(-c3ccccc3)[nH]c2c1	.	.	.	.	.	.	/
CCNC(=S)N(CCc1ccccc1C)Cc1cc2cc(OC)c(OC)cc2[nH]c1=O	.	.	.	.	.	.	/
CCCCNc1c(-c2cccc(-c3cc(C(C)=O)cs3)c2)nc2ccc(C)cn12	.	81	.	.	.	125	58	FLuc counter=60
Cc1ccc2[nH]c(C(=O)N3CCOCC3)cc2c1	.	.	.	.	.	.	/
CCCc1nc(SC)[nH]c(=O)c1C	.	.	.	.	.	.	/
